Data: PubChem BioAssay (NCATS)
Records with an inconclusive call do not appear. A number with no mark means an inactive call. The call rests on the fitted dose curve; in most records, active means well fitted activation curve with a large enough effect; inconclusive means small, poorly fitted or top-dose-only effect; inactive means flat fitted curve, though single readings scatter.

Assay: Primary redox qHTS assay for identification of artifact compounds. (AID 1845223);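 further: 0% = DMSO and 100% = reference compound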
Details: Amplex Red/HRP redox cycling with DTT, fluorescence; series mostly up to 53.8 µM; redox activity (% of DA3003): at the top concentration
Outline: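 Amplex Red (25 uM) and HRP (250 mU/mL) in HBSS, with compounds for 15 min, then 250 uM DTT for 30 min, room temperature, dark. Fluorescence 525/598 nm read; normalized to DMSO and 10 uM DA3003; Hill fit.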
With `CC(=O)OC[C@@]12C(=O)C[C@@H](C)[C@]3(C[C@@H](c4ccoc4)OC3=O)[C@H]1CC[C@H](OC(C)=O)[C@]21CO1` the “redox activity (% of DA3003)” value was -5.54% [at 25.6 µM]. For `CCCCC(=O)N1c2ccccc2NC2=C(C(=O)CCC2)C1c1ccccc1Cl` (stereo not drawn), the “redox activity (% of DA3003)” value was 15.3%. With `CN(C)CCC[C@]1(c2ccc(F)cc2)OCc2cc(C#N)ccc21` the “redox activity (% of DA3003)” value was -5.01%. For `O=C1C[C@@]2(C(=O)N1)C(=O)N(Cc1ccc(Br)cc1F)C(=O)c1cccn12`, the “redox activity (% of DA3003)” value was 4.98%. With `C/C=C/C=C/C=C/C(=O)O[C@@H]1C=C(CO)[C@](O)(CO)[C@@]2(C)CCCC(C)(C)[C@H]12` the “redox activity (% of DA3003)” value was 16.9%. With `CC[C@H](NC(=O)c1c(O)c(-c2ccccc2)nc2ccccc12)c1ccccc1` the “redox activity (% of DA3003)” value was -1.92%. With `COc1ccc(/C=C/C(N)=O)cc1OC` the “redox activity (% of DA3003)” value was 14.4%. For `O=C(Nc1ccc(N2CCC(C(=O)N3CCOCC3)CC2)cc1)c1cnc(Oc2ccccc2)nc1`, the “redox activity (% of DA3003)” value was -0.423%.
